The values that follow come from PubChem BioAssay (NCI).

Compounds without any hit were thinned out: in the full panel of roughly 83,000, 20% have a hit.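 The test compound was applied at a single concentration to cells in 96-well plates for 48 hours, and percent growth was recorded.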 Calls of active or inactive are those of the source. The calls were made as follows: active = growth percent below 10; inactive = the rest.

The subject of the assay is NCI/ADR-RES ovarian. The assay is described as follows: NCI-60 one-dose screen, 48 h (100 = growth as untreated, 0 = no growth, -100 = all killed). The settings on record: 10 µM unless noted.
As to `CCOC(=O)c1c(C)[nH]c2ccc(O)cc12`, the growth is 101% (inactive).

As to `CCC1CCCCN1C(=S)N/N=C(\C)c1ccccn1` (stereo not drawn), the growth was 5.77% (active).

As for `CC(/C=N/NC(N)=S)Cc1ccc(C(C)C)cc1` (stereo not drawn), the growth was 64.4% (inactive).

On to `Nc1ccc(C(=O)/C=C/c2ccccc2)cc1`, for which the growth was 101% (inactive).

Take `Cc1oc2c(C)c3oc(=O)cc(C)c3cc2c1CCl`: the growth was 83.7% (inactive).

With `O=C(/C(Cl)=N/O)c1ccc(-c2ccccc2)cc1`, the growth was 99.9% (inactive).

Turning to `CC(C)c1ccc(Nc2n[nH]c(=S)s2)cc1`, the growth was 102% (inactive).

Regarding `NC(=S)N/N=C\c1nccc2c(N)cccc12`, the growth is 10.8% (inactive).

`COc1cc2c(c(OC)c1OC)-c1ccc(NCc3ccccc3)c(=O)cc1[C@@H](NC(C)=O)CC2`: the growth was 66.4% (inactive).

Turning to `CCCCCCCCCCCCCCCCSC(=NCC)NCC`, the growth was 25.4% (inactive).

Take `CN(Cc1ccccc1)c1ccc(SC#N)cc1`: the growth is 86.7% (inactive).

`CC(=O)Nc1ccc(C(=O)CCl)cc1`: the growth is 84.5% (inactive).

Regarding `O=[N+]([O-])c1ccc(N2CCN(Cc3ccccc3)CC2)c2c1no[n+]2[O-]`, the growth is 24.5% (inactive).

As for `CCOC(=O)NC(/C=C/c1ccccc1)NC(=O)OCC`, the growth was 109% (inactive).

For `CCCCN(CCCC)CCCCCCCCCCO`, the growth was 103% (inactive).

As to `S=C1SCN(Cc2cccs2)CN1Cc1cccs1`, the growth is 108% (inactive).

Turning to `CCOC(=O)/C(=C\c1ccc2ccccc2c1)P(=O)(OCC)OCC`, the growth is 10.4% (inactive).

For `Nc1ccc(Oc2ccccc2)c(Cl)c1`, the growth is 114% (inactive).

For the molecule `COc1ccc(C(Cn2ccnc2)Sc2ccc(Cl)c(Cl)c2)cc1` (stereo not drawn), the growth was 69.1% (inactive).

For the molecule `O=[N+]([O-])/C(=C/c1ccccc1)c1ccccc1`, the growth was 106% (inactive).

`O=C1C=CC(=O)N1C1CCCCCCCCCCC1`: the growth was 102% (inactive).

As for `Cc1nc(Sc2nc3ccc([N+](=O)[O-])cc3s2)sc1C`, the growth is 16.7% (inactive).

For the molecule `Fc1ccc(NCCS)cc1`, the growth is 109% (inactive).

Turning to `OCCOSCCO`, the growth is 113% (inactive).

As to `COc1cc(OC)c(/C=C/c2c3ccccc3cc[n+]2C)c(OC)c1`, the growth was 96.6% (inactive).

As for `O=C/C=C/c1ccc([N+](=O)[O-])cc1`, the growth is 99.6% (inactive).

Consider `COc1ccc2nc3cc(Cl)ccc3c(NCCCCCN3CCCCC3)c2c1`, for which the growth was -8.47% (active).

Regarding `COc1cc(-c2ccc(-[n+]3nc(-c4ccc([N+](=O)[O-])cc4)nn3-c3ccc([N+](=O)[O-])cc3)c(OC)c2)ccc1-[n+]1nc(-c2ccc([N+](=O)[O-])cc2)nn1-c1ccc([N+](=O)[O-])cc1`, the growth was 73.4% (inactive).

As to `O=C1C=CC(=O)N1c1cc(Cl)c(Cl)cc1Cl`, the growth is 104% (inactive).

With `O=[N+]([O-])c1ccc(C2N(Cc3ccc(Cl)cc3)CCN2Cc2ccc(Cl)cc2)cc1`, the growth is 87.6% (inactive).

`Oc1ccc2c(c1)CCc1ccccc1-2`: the growth was 114% (inactive).

For the molecule `COc1cc(/C=C2\SC(=S)N(/C=C/c3nc4ccccc4[nH]c3=O)C2=O)cc(OC)c1OC`, the growth was 86.6% (inactive).

Take `CC(C)(C)CC(C)(C)c1ccc(OCCOCCSC(=N)N)cc1`: the growth was 45.5% (inactive).
